Screening results as filed in PubChem BioAssay.
Most compounds without a hit are left out; they make up all but 2.4% or so of the library.
Mcl1 Bid PPI – disrupts binding of human Mcl-1 to Bid peptide. 220,000 tested, 0.97% active. AID 1021. Q07820. TR-FRET Mcl-1/Bid-Dy647 peptide binding, 1536-well. inhibition, % at 21.7 µM;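 active = compounds that cut the binding signal by more than half at the single screening dose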;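 note: His-tagged Mcl-1 with europium anti-His antibody binding Bid BH3 peptide; 0% = Mcl-1 plus peptide wells and 100% = peptide-only wells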
Target sequence (Q07820 whole entry, looked up): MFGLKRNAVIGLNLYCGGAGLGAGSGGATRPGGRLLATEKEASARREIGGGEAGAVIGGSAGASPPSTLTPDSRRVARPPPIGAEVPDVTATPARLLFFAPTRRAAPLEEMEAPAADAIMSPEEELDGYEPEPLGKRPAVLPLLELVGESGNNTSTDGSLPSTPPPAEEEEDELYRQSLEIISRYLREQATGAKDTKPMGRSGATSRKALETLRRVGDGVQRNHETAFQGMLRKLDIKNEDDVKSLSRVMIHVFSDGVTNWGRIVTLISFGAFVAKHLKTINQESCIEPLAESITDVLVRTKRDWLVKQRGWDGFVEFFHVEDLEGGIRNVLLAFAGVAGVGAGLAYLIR
Mcl-1 Bim block – human Bim-Mcl-1 interaction inhibition; 190,000 tested, 0.1% active; inhibition, % at 10 µM; Q07820; Bead-based flow cytometry, Bim peptide-Mcl-1 binding; AID 1009; in the data active = inhibition above about 40%;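 note: 0% = no compound tracer wells and 100% = peptide blocker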
Mcl1-Noxa inh – disrupts binding of human Mcl-1 to Noxa peptide; TR-FRET Mcl-1/Noxa peptide binding, 2 h; AID 1022; 220,000 tested, 1.5% active; Q07820; inhibition, % at 21.7 µM;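 active = compounds that cut the protein-peptide binding signal by more than 50% relative to plate controls in a single-dose test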;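 note: His-tagged Mcl-1 with rhodamine Noxa BH3 peptide and terbium anti-His antibody; 0% = Mcl-1 plus Noxa peptide wells and 100% = peptide-only wells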
MCL1-BIM inh – disrupts human MCL1 binding to BIM-BH3 peptide | 320,000 tested, 0.68% active | inhibition, % at 10.9 µM | GST-MCL1 / FITC-Bim-BH3 fluorescence polarization;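 active = inhibition above the mean inhibition of all tested compounds plus 3 SD, set per campaign, cut at about 40% in these data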;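 note: 0% = DMSO wells and 100% = unlabeled Bim-BH3 peptide control; higher means more loss of mP so more displacement of Bim peptide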
TNF necrop inh – inhibitors of TNF-alpha induced necroptosis in Jurkat FADD-/- cells | Jurkat FADD-/- TNF necroptosis rescue, ATP luminescence, 24 h; 0 = TNF only, 100 = no-TNF cells | activation (protection from cell death), % at 10 µM | 220,000 tested, 0.068% active | AID 463075;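 active = activation, meaning protection from cell death, of at least 50% relative to plate controls; inactive = activation below 50%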;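 note: necroptosis triggered by 40 ng/mL TNF-alpha added together with compound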
L929 necroptosis – L929 zVAD cell death inhibition; L929 zVAD necroptosis rescue, ATP luminescence, 24 h; with zVAD 60 µM; viability rescue, % at 10 µM; 220,000 tested, 0.38% active;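 active = activation, scaled between plate controls, above about 75%, limit read from the data; inactive = activation under that limit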;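 note: 0% = zVAD with DMSO and 100% = DMSO alone without zVAD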
The depositor's hits bear a star.

For COC(=O)c1ccc2c(c1O)C(=O)c1ccccc1C2=O the results were Mcl1 Bid PPI 48, Mcl-1 Bim block 3, Mcl1-Noxa inh 58*, MCL1-BIM inh 17, TNF necrop inh -14 and L929 necroptosis 8.
`c1ccc(CSc2nnc(-c3ccco3)n2Cc2ccco2)cc1` gave Mcl1 Bid PPI -4, Mcl-1 Bim block 0, Mcl1-Noxa inh 5, MCL1-BIM inh 3, TNF necrop inh -1 and L929 necroptosis 0.
Screening COc1ccc2[nH]c(=O)c(CN(Cc3nnnn3Cc3ccco3)C3CCCCC3)cc2c1 returned Mcl1 Bid PPI -9, Mcl-1 Bim block -3, Mcl1-Noxa inh 20, MCL1-BIM inh 7, TNF necrop inh -5 and L929 necroptosis 0.
For CC(C)c1cc[n+](-c2nc([O-])sc2C=O)cc1 the results were Mcl1 Bid PPI -17, Mcl-1 Bim block 0, Mcl1-Noxa inh 1, MCL1-BIM inh 45*, TNF necrop inh -2 and L929 necroptosis 1.
For CCOC(=O)c1c(NC(=O)c2cc(-c3cccc(O)c3)on2)sc(C(C)=O)c1C the results were Mcl1 Bid PPI 40, Mcl-1 Bim block -1, Mcl1-Noxa inh 63*, MCL1-BIM inh 2 and TNF necrop inh 0.
For COc1ccc(CNS(=O)(=O)c2ccc(F)c(C(=O)Nc3ccc(OC)cc3)c2)cc1 the results were Mcl1 Bid PPI -12, Mcl-1 Bim block -2, Mcl1-Noxa inh 53*, MCL1-BIM inh 1, TNF necrop inh 1 and L929 necroptosis 0.
For Cc1ccc(N2C(=O)[C@@H]3[C@H](C2=O)C2c4ccccc4C=CN2[C@@H]3C(=O)c2ccco2)cc1 (stereo partly drawn) the results were Mcl1 Bid PPI 11, Mcl-1 Bim block -5, Mcl1-Noxa inh 26, TNF necrop inh -1 and L929 necroptosis 0.
Screening O=C(/C=C/c1ccc([N+](=O)[O-])cc1)c1ccco1 returned MCL1-BIM inh 1.
Screening CC(=O)N(Cc1nc2sc(C)c(C)c2c(=O)[nH]1)C1CCCC1 returned Mcl1 Bid PPI -31, Mcl-1 Bim block 0, Mcl1-Noxa inh 1, MCL1-BIM inh 11, TNF necrop inh 0 and L929 necroptosis 7.
Screening COc1ccc(C2Nc3ccccc3C(=O)N2NC(C)=O)cc1OC (stereo not drawn) returned Mcl1 Bid PPI -6, Mcl-1 Bim block 0, Mcl1-Noxa inh 9, MCL1-BIM inh -4, TNF necrop inh 0 and L929 necroptosis 2.
O=C(Nc1ccc2oc(=O)ccc2c1)c1ccc(-c2cccc([N+](=O)[O-])c2)o1 was read as Mcl1 Bid PPI 80*, Mcl1-Noxa inh 70*, MCL1-BIM inh 24, TNF necrop inh -19 and L929 necroptosis 0.
Screening O=C(Cc1cccs1)N/N=C/c1ccco1 returned Mcl1 Bid PPI -13, Mcl-1 Bim block -5, Mcl1-Noxa inh 11, MCL1-BIM inh -2, TNF necrop inh 1 and L929 necroptosis 0.
For COC(=O)c1ccc(Nc2nc(C)nc3c2nnn3Cc2ccccc2)cc1 the results were MCL1-BIM inh 4.
Cc1ccc(-c2nnc3ccc(SC(C)C(=O)O)nn23)cc1 (stereo not drawn) was read as Mcl1 Bid PPI -8, Mcl-1 Bim block -2, Mcl1-Noxa inh 78*, MCL1-BIM inh 0, TNF necrop inh 1 and L929 necroptosis 3.
Screening O=C(Nc1ccc(N2CCCC2)cc1)c1ccccc1F returned Mcl1 Bid PPI -30, Mcl-1 Bim block -5, Mcl1-Noxa inh 82*, MCL1-BIM inh 5, TNF necrop inh 0 and L929 necroptosis 0.
`COc1ccc2sc3ccccc3c(=O)c2c1` gave Mcl1 Bid PPI -45, Mcl-1 Bim block 1, Mcl1-Noxa inh -119, MCL1-BIM inh 20, TNF necrop inh -4 and L929 necroptosis 0.
CN(C)c1ccc(NC(=O)c2cccc(N3C(=O)C4C5C=CC(C5)C4C3=O)c2)cc1 (stereo not drawn) was read as Mcl1 Bid PPI -74, Mcl-1 Bim block -2, Mcl1-Noxa inh 80*, MCL1-BIM inh 0, TNF necrop inh 1 and L929 necroptosis 2.
CCC/C(O)=C1\C(=O)CC(C)(C)CC1=Nc1cccc([N+](=O)[O-])c1 was read as MCL1-BIM inh -4.
`Cn1c2ccc(F)cc2c2nc3ccccc3nc21` gave MCL1-BIM inh 8.
Screening NC(=S)n1[nH]c(-c2ccc([N+](=O)[O-])cc2)c(N=Nc2cccc(Cl)c2)c1=O returned Mcl1 Bid PPI 82*, Mcl-1 Bim block -2, Mcl1-Noxa inh 93*, TNF necrop inh -1 and L929 necroptosis 2.
O=C(COC(=O)c1ccccc1Oc1ccccc1)NCc1ccco1 was read as Mcl1 Bid PPI -26, Mcl-1 Bim block -3, Mcl1-Noxa inh 52*, MCL1-BIM inh 9, TNF necrop inh -1 and L929 necroptosis -1.
`CCOC(=O)C1=C(O)c2ccccc2C(=O)/C1=C\c1ccc(CC)cc1` gave Mcl1 Bid PPI 52*, Mcl-1 Bim block 0, Mcl1-Noxa inh 85*, MCL1-BIM inh 31, TNF necrop inh -24 and L929 necroptosis 0.
For O=C(NCc1ccccc1Cl)c1ccc(NC2=NC3CS(=O)(=O)CC3S2)cc1 (stereo not drawn) the results were MCL1-BIM inh 7.
Screening O=C(NCc1ccccc1)C(=O)Nc1nc(C23CC4CC(CC(C4)C2)C3)cs1 returned Mcl1 Bid PPI -49, Mcl-1 Bim block 83*, Mcl1-Noxa inh -56, MCL1-BIM inh 6, TNF necrop inh 3 and L929 necroptosis 0.
`NC(N)=NS(=O)(=O)c1ccc(NC(=S)NC(=O)c2sc3ccccc3c2Cl)cc1` gave Mcl1 Bid PPI 82*, Mcl-1 Bim block -1, Mcl1-Noxa inh -148, MCL1-BIM inh 6, TNF necrop inh 1 and L929 necroptosis 2.
`ClCC1=Nc2cccc3cccc(c23)N1` gave Mcl1 Bid PPI -75, Mcl1-Noxa inh 58*, MCL1-BIM inh 19, TNF necrop inh -15 and L929 necroptosis 0.
Screening COc1ccc(NC(=O)CSc2nnc(-c3cccnc3)o2)c(OC)c1 returned MCL1-BIM inh 4.
Cc1cccc2cc3ccccc3nc12 was read as MCL1-BIM inh 0.
For CC(=O)Nc1ccc(NC(=O)c2ccnn2C)cc1 the results were MCL1-BIM inh 0.
O=C1C(O)=C(O)C(=O)c2ccccc21 was read as MCL1-BIM inh 8.
Screening CC(C)(C)c1cc[n+](-c2nc([O-])sc2C=O)cc1 returned Mcl1 Bid PPI -8, Mcl-1 Bim block -8, Mcl1-Noxa inh 5, MCL1-BIM inh 19 and TNF necrop inh 2.
Cc1csc(NC(=O)c2ccncc2)n1 was read as Mcl1 Bid PPI 8, Mcl1-Noxa inh 64*, MCL1-BIM inh 13, TNF necrop inh 0 and L929 necroptosis 1.
